Hits are enriched below; roughly 12% of the tested compounds scored in any of these assays.
G9a block: G9a (human) methyltransferase inhibition | G9a H3K9 monomethylation, AlphaScreen, 2 h | Q96KQ7 | 8.8% of 350,000 active | Potency, µM (titrated, usually from 102 µM), hits mostly inhibitors; note: nearly all actives have a fitted effect of over 75% in size
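Readings reflect AlphaScreen signal from monomethyl-H3K9 antibody detection. HMT at 20 nM; substrate b-H3K9 500 nM; cofactor SAM 20 uM; 2 h RT reaction; compounds tested as titrations in qHTS with 15 min preincubation.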
PI5P4Ka inh: blocks human PI5P4K alpha kinase activity; P48426; PI5P4Kalpha enzyme, ADP-Glo luminescence, 60 min; stronger effect = lower value; max response, %; 1.2% of 330,000 active; AID 652105; active = max response of -50% or lower; inconclusive = between -30% and -50%; inactive = -30% or higher; note: value at the top dose of about 77 µM
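Human PI5P4Kalpha with substrate in 0.038 M HEPES pH 7.4, 0.28 mM EGTA, 0.1% CHAPS, 5% DMSO; reaction started with 5 microM ATP (final), 60 min at room temperature. ADP formed read by ADP-Glo luminescence.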
HP1b chromo inh: blocks HP1-beta chromodomain binding to methylated histone tails. P83916. AlphaScreen HP1-beta / biotin-H3K9me3 peptide binding. Potency, µM (doses to about 114 µM), hits mostly inhibitors. 0.56% of 390,000 active. AID 540317; note: nearly all actives have a fitted effect of over 70% in size
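AlphaScreen: HP1-beta (50 nM) preformed 30 min with biotin-H3(1-18)K9me3 peptide (50 nM) in PBS pH 7.4, 0.01% Tween-20. Compound added for 30 min at RT, then streptavidin donor/nickel chelate acceptor beads (10 ug/mL) for 30 min.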
BAZ2B block: BAZ2B (human) inhibition; Q9UIF8; AlphaScreen BAZ2B-H3K14Ac peptide displacement; Potency, µM (top dose mostly 114 µM), hits mostly inhibitors; 4.4% of 360,000 active; AID 504333; note: nearly all actives have a fitted effect of over 60% in size
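AlphaScreen displacement: compounds (up to 110uM) incubated 30 min at room temperature with a preformed 50 nM BAZ2B/50 nM biotinylated H3K14Ac peptide complex in PBS pH 7.4 with Tween-20. Donor and acceptor beads at 10 ug/mL final added, 20 min light-protected before reading.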
PLK1 PBD inh: PLK1 (human) polo-box domain binding inhibition; Potency, µM, usual class: inhibitors; 2.8% of 360,000 active; Plk1 PBD binding of FITC phosphopeptide, fluorescence polarization; P53350; AID 720504; note: series mostly up to about 57 µM; nearly all actives have a fitted effect of over 65% in size
Target sequence (P53350 whole entry, looked up, the tested form may be a part): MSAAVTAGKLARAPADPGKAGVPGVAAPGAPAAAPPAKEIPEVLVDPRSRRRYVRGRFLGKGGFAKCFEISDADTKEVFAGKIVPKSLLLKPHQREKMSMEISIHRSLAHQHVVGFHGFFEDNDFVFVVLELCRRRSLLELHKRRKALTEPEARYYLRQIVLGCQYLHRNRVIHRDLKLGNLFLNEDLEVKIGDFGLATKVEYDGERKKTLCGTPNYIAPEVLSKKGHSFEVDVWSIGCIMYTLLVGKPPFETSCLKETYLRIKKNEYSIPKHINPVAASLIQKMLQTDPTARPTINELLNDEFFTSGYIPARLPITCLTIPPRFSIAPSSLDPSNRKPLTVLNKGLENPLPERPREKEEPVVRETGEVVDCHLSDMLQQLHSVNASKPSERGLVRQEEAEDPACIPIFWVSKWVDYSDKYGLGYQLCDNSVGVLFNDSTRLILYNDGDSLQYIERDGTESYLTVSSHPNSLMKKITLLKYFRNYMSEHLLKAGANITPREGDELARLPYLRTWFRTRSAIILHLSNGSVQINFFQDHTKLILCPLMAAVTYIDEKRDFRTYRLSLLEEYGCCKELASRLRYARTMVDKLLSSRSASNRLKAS
JMJD2A Tudor inh: JMJD2A Tudor domain (human) inhibition | O75164 | AlphaScreen JMJD2A-Tudor / H3K4me3 peptide binding | Potency, µM (doses to about 114 µM), actives largely listed as inhibitors | 4.4% of 390,000 active; note: nearly all actives have a fitted effect of over 50% in size
Each line names hits and unclear results; the compound was inactive in the other large screens. Unless noted, calls come from the whole dose curve; as a rule, active = well fitted curve in the direction sought with a large enough effect; inconclusive = small, poorly fitted or top-dose-only effect, or another doubt; inactive = no such curve, though single readings can be large; an effect the other way counts as inactive or inconclusive.

COc1ccc(CCN2C(=O)CC(N3CCOCC3)C2=O)cc1OC (configuration not stated)	none
CCOc1ccc(-n2c(=O)c3c(C)c(C)sc3n(CC(=O)NCCc3ccccc3)c2=O)cc1	none (no result: PI5P4Ka inh, PLK1 PBD inh)
COc1cc(-c2nc3n(n2)C(c2ccc(F)cc2)C(C(N)=O)=C(C)N3)cc(OC)c1OC (configuration not stated)	none (no result: PI5P4Ka inh, PLK1 PBD inh)
CC1=C(C(=O)N2CCOCC2)C(c2ccc(Cl)cc2)NC(=S)N1 (configuration not stated)	G9a block 71µM
CCCNC(=O)c1cc(C2CCCCN2C(=O)c2cc(C(C)(C)C)nn2C)on1 (configuration not stated)	none (no result: G9a block, HP1b chromo inh, BAZ2B block, JMJD2A Tudor inh)
COC(=O)c1ccc(CSc2nc3c([nH]c4ccccc43)c(=O)n2-c2ccc(F)cc2)o1	none (no result: PI5P4Ka inh, PLK1 PBD inh)
C[C@H]1CN([C@@H](C)CO)C(=O)CCCn2cc(nn2)CO[C@@H]1CN(C)C(=O)Nc1ccc(N2CCCCC2)cc1	none (no result: G9a block, HP1b chromo inh, BAZ2B block, JMJD2A Tudor inh)
CCCCNC(=O)CCCCn1c(=S)[nH]c2c([nH]c3ccc(OC)cc32)c1=O	PLK1 PBD inh 27µM, JMJD2A Tudor inh inconclusive
Cn1cc(Cl)c(C(=O)NC(=S)Nc2sc3c(c2C#N)CCCCC3)n1	PI5P4Ka inh inconclusive, PLK1 PBD inh 12µM
COC(=O)c1ccccc1NC(=O)CSc1nc(C)cc(C)n1	none
CC1=C(C(=O)OCc2ccccc2)C(c2cccs2)NC(=O)N1CCCC(=O)O (configuration not stated)	PI5P4Ka inh -66
Cc1ccc(S(=O)(=O)N2CCN(c3nc(-c4ccc(CN5CCOCC5)s4)nc4ccccc34)CC2)cc1	none (no result: G9a block, PI5P4Ka inh, BAZ2B block, PLK1 PBD inh)
COc1ccc(CNC2CCSc3ccccc32)cc1OC (configuration not stated)	G9a block 10µM, HP1b chromo inh inconclusive, BAZ2B block 50.1µM, JMJD2A Tudor inh 8.91µM
CN(C)CC(=O)Nc1ccc2cn[nH]c2c1	none (no result: G9a block)
O=C1COc2ccc(S(=O)(=O)N3CCCC3)cc2N1	none
CC1(C)CC(=O)C(C2C3=C(CC(C)(C)CC3=O)Oc3c(Br)cc(Br)cc32)=C(O)C1 (configuration not stated)	none (no result: G9a block)
Cc1ccc(CSc2nnc(-c3cccnc3)n2N)cc1	none (no result: PI5P4Ka inh)
Cc1ccc(S(=O)(=O)N2CCOCC2)cc1NC(=O)CSc1ccccn1	G9a block inconclusive, PLK1 PBD inh 30µM
c1ccc(-c2nc(NCCCn3ccnc3)c3ccccc3n2)cc1	BAZ2B block inconclusive, JMJD2A Tudor inh inconclusive
O=C1C(Cl)=C(NCCCO)C(=O)c2ccccc21	HP1b chromo inh inconclusive, BAZ2B block inconclusive
CC1(C)CC2CC(C)(CN2Cc2cccc([N+](=O)[O-])c2)C1 (configuration not stated)	HP1b chromo inh inconclusive, BAZ2B block inconclusive, JMJD2A Tudor inh 20µM (no result: G9a block)
C/C(=N\N=C(/N)SC1CC(=O)N(c2ccccc2)C1=O)c1cccs1 (configuration not stated)	JMJD2A Tudor inh inconclusive (no result: PI5P4Ka inh)
COc1cc(/C=C2\SC(=O)NC2=O)ccc1Oc1ccc([N+](=O)[O-])cc1[N+](=O)[O-]	G9a block 10µM, HP1b chromo inh inconclusive, BAZ2B block 45µM, PLK1 PBD inh 21µM, JMJD2A Tudor inh 35µM
Cn1cccc1/C=N/N1CCN(Cc2ccccc2Cl)CC1	G9a block 28µM, HP1b chromo inh inconclusive, BAZ2B block 35µM, JMJD2A Tudor inh 50µM
CCOc1ccc(CCNC(=O)C2CCN(c3ncnc4c3nc3n4CCCCC3)CC2)cc1	none (no result: PI5P4Ka inh, PLK1 PBD inh)
Cc1nc2ccc(NC(=O)COc3ccccc3C)cc2s1	G9a block 44.7µM
O=c1[nH]cnc2cc(Cl)ccc12	G9a block 50µM
COc1ccc(/C=N/n2c(C3CCCCC3)n[nH]c2=S)c(OC)c1	G9a block 14µM, BAZ2B block inconclusive, JMJD2A Tudor inh 40µM
CCC1C(=O)Nc2ccccc2N1C(=O)c1ccc(Cl)nc1 (configuration not stated)	JMJD2A Tudor inh 100µM
CCC(CO)Oc1cc(NCc2ccc(O)cc2)c2ncn(C(C)C)c2c1 (configuration not stated)	JMJD2A Tudor inh inconclusive (no result: G9a block, BAZ2B block)
O=C(O)COc1ccccc1/C=C1\SC(=Nc2ccc(F)cc2)N(c2ccc(F)cc2)C1=O	G9a block inconclusive, BAZ2B block 79µM, PLK1 PBD inh inconclusive

High-throughput results from PubChem.
